The experiment is described as follows: inhibitors of HIV fusion peptide binding, primary screen, biochemical, uHTS, fluorescence dequenching (AID 1986). Particulars: cell-free peptide binding, 30 min, stronger effect = higher value.
[1] abbreviates: measured here: repeat confirmation average inhibition, at 18.6 µM.

The whole screen tested about 290,000 compounds, of which about 890 (0.31%) were called active. No stated cut-off is given here; in the data, active means inhibition mostly above about 52% (no sharp cut-off); inactive means mostly below about 76%. Many of the other results were omitted from the sample, so actives are more common in it than they were.

This passage reports inhibition results from PubChem BioAssay AID1986 (Sanford-Burnham Center for Chemical Genomics, 2009).

Broadly, the inhibition is the relative decrease from the control value, in per cent.

Turning to `O=S(=O)([N-]c1nc2ccccc2nc1-[n+]1ccccc1)c1ccccc1`, the inhibition (at 20 µM) is 9.8% (inactive).
In the case of `CCOC(=O)C(NC(=O)CC)(Nc1ccc(S(=O)(=O)Nc2cc(C)on2)cc1)C(F)(F)F` (stereo not drawn), the inhibition (at 20 µM) was 59.8% (active).
With `O=C1CCC/C(=N/NC(=O)c2sc3ccccc3c2Cl)C1`, the inhibition is 81.5% (inactive) (at 20 µM) and 39.7% under setting [1].
Regarding `O=C(NCc1ccc(OC(F)(F)F)cc1)C1CC(c2cccc(F)c2)=NO1` (stereo not drawn), the inhibition (at 20 µM) is 0.2% (inactive).
Turning to `Cc1ccc(N=Nc2c(O)[nH]c3ccc(F)cc23)cc1`, under “at 20 µM”, the inhibition was 111% (active).
`O=C(NCCCCc1ccccc1)c1cccc([N+](=O)[O-])c1`: the inhibition (at 20 µM) is 0.7% (inactive).
Same read-out and setting: under `Cc1cc(C)c(C(=O)Nc2ccc(S(=O)(=O)Nc3onc(C)c3C)cc2)c(C)c1` stands 0.9% (inactive).
Same read-out and setting: under `CCCC1C2CN(C(C)C)CC=C2C(C#N)=C(N)C1(C#N)C#N` (stereo not drawn) stands -3.6% (inactive).
For the molecule `CCC(C)N1C(=O)/C(=C/c2c(NCCCOC(C)C)nc3c(C)cccn3c2=O)SC1=S` (stereo not drawn), the inhibition is, setting by setting: (at 20 µM) 75.6% (active); under setting [1], 144%.
As to `N#Cc1ccc(CSc2nnc(NC(=O)CN3C(=O)C4CC=CCC4C3=O)s2)cc1` (stereo not drawn), the inhibition (at 20 µM) is 6.4% (inactive).
The same measure, in the same setting: under `COc1ccc(C(=O)c2cc3cccc(OC)c3o2)cc1` stands -1% (inactive); under `CN1C2C=C(N(CCc3ccccc3)C(=O)c3ccc(Cl)cc3)CC1CC2` (stereo not drawn), -0.4% (inactive).
The same measure, in the same setting: under `O=C(N/N=C/c1sc2ccccc2c1O)c1ccccc1` stands 95% (active); under `CC(N=C(NS(=O)(=O)c1ccc(Cl)cc1)c1ccccc1)C(=O)O` (stereo not drawn), -0.1% (inactive); under `Cc1ccc(S(=O)(=O)NC(=O)c2ccc(-c3ccc(C)c4ccccc34)o2)cc1`, 23.3% (inactive).
On the same count and under the same terms, under `COC(=O)c1ccc(CSc2nc3ccccc3[nH]2)o1` stands 1.5% (inactive); under `Cc1cc2nc(/C(C#N)=C\c3ccc(-c4ccccc4C(=O)O)o3)[nH]c2cc1C`, 135% (inactive).
As for `CC(C)NCc1cc(Br)ccc1OCc1ccccc1`, the inhibition (at 20 µM) was 0.8% (inactive).
In the case of `O=C(O)CC/C(=C\c1ccc(Cl)c([N+](=O)[O-])c1)c1nc2ccccc2s1`, the inhibition (at 20 µM) was 13.2% (inactive).
Take `Oc1[nH]c2ccccc2c1N=Nc1ccc(F)cc1`: for the setting “at 20 µM”, the inhibition was 150% (inactive).
The same measure, in the same setting: under `Cc1ccc2nc3c(c(Nc4cccc(O)c4)c2c1)CCC3` stands -1.7% (inactive).
As for `CCOC(=O)c1c(-c2ccccc2)csc1NC(=O)/C(C#N)=C/c1ccc(O)c(OC)c1`, the inhibition is, setting by setting: (at 20 µM) 78.2% (active); under setting [1], 53.4%.
Regarding `Cc1nc(NC(=O)/C=C/c2ccccc2)sc1C(=O)N1CCCCC1`, where the note is “at 20 µM”, the inhibition was -0.3% (inactive).
On the same count and under the same terms, under `CCCN1C(=O)/C(=C/c2c(NCCCOCC)nc3c(C)cccn3c2=O)SC1=S` stands 8.4% (inactive); under `COc1ccc(NC(=O)c2ccccc2NS(=O)(=O)c2ccc(C)cc2)c([N+](=O)[O-])c1`, 1.8% (inactive).
